# According to PubChem BioAssay (NCATS):
# Where “and” joins values, the source holds several entries; their conditions need not be identical. Equal entries are not always repeated. Records with an inconclusive call do not appear. A call without a number means that no potency is given here. Calls of active or inactive are those of the source. Unless noted, calls come from the whole dose curve. Square brackets hold non-standard residues; d marks the D form. Peptide text beside a SMILES is read from it. * marks the point of attachment. Sta = CC(C)C[C@H](N)[C@@H](O)CC(=O)O; Isovaleryl = CC(C)CC(=O)*
# What was measured:
# [1] = qHTS for Inhibitors of the Functional Ribonucleoprotein Complex (vRNP) of Lassa (LASV) Arenavirus: LASV Primary Screen - GLuc reporter signal (AID 1347082; calls by dose curve; tested in HEK293 reporter line; note: nearly all actives have a fitted effect of over 60% in size)
# [2] = qHTS for Inhibitors of the Functional Ribonucleoprotein Complex (vRNP) of Lassa (LASV) Arenavirus: Viability assay - alamar blue signal for LASV Primary Screen (AID 1347083; calls by dose curve; tested in HEK293 reporter line; note: nearly all actives have a fitted effect of over 80% in size)
# [3] = qHTS for Inhibitors of the Functional Ribonucleoprotein Complex (vRNP) of Lymphocytic Choriomeningitis Arenaviruses (LCMV): Viability assay - alamar blue signal for LCMV Primary Screen (AID 1347085; calls by dose curve; tested in HEK293 reporter line; note: nearly all actives have a fitted effect of over 80% in size)
# [4] = target: Nucleoprotein (Lymphocytic choriomeningitis virus (strain Armstrong)) (UniProt P09992); test: qHTS for Inhibitors of the Functional Ribonucleoprotein Complex (vRNP) of Lymphocytic Choriomeningitis Arenaviruses (LCMV): LCMV Primary Screen - GLuc reporter signal (AID 1347086); note: nearly all actives have a fitted effect of over 70% in size
# Chain of Nucleoprotein (Lymphocytic choriomeningitis virus (strain Armstrong)) (P09992 whole entry, looked up): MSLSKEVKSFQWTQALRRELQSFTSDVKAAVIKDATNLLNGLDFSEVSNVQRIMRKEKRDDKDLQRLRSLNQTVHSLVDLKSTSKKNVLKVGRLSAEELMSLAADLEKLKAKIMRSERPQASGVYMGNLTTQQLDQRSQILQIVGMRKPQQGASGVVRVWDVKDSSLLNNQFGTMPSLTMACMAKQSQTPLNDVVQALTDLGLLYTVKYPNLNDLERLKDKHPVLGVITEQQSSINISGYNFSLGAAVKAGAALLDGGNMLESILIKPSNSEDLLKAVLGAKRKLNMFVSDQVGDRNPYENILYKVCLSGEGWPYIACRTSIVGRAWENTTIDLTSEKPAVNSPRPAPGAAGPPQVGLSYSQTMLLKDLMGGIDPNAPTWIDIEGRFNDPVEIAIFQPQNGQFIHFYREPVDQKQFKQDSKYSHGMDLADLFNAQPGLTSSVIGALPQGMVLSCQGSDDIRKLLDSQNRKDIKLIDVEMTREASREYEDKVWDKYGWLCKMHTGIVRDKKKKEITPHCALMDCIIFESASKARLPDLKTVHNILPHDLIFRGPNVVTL
# Potency is the fitted concentration of half-maximal effect.
SMILES,Potency [1],Potency [2],Potency [3],Potency [4]
CCC(C(=O)OCCOCCN(CC)CC)c1ccccc1 (stereo not drawn),inactive,inactive,inactive,inactive
O=C(Oc1cccc2cccnc12)c1ccccc1,inactive,inactive,inactive,inactive
CC(C)NC(=O)c1ccc(C=O)cc1,inactive,inactive,inactive,inactive
CCCCCCCCCCCC[N+](C)(C)Cc1ccccc1,inactive,inactive,inactive,inactive
CN1CCOC(c2ccccc2)c2ccccc2C1 (stereo not drawn),inactive,inactive,inactive,inactive
N[C@H]1CN(c2c(F)cc3c(=O)c(C(=O)O)cn(C4C[C@@H]4F)c3c2Cl)CC12CC2 (stereo partly drawn),inactive,inactive,inactive,inactive
NS(=O)(=O)c1ccc(N2CCCCS2(=O)=O)cc1,inactive,inactive,inactive,inactive
CCOC(=O)c1cc(=O)c2c(OCC(COc3cccc4oc(C(=O)OCC)cc(=O)c34)OC(=O)[C@@H](N)CCCCN)cccc2o1,inactive,inactive,inactive,inactive
O=c1oc2c(O)c(O)cc3c(=O)oc4c(O)c(O)cc1c4c23,inactive,inactive,inactive,inactive
Cc1ccc(/C(=C\CN2CCCC2)c2ccccn2)cc1,inactive,inactive,inactive,inactive
COc1cc2c(cc1OC)-c1cc(=Nc3c(C)cc(C)cc3C)n(C)c(=O)n1CC2,inactive,inactive,inactive,inactive
O=c1[nH]cnc2c1ncn2[C@@H]1O[C@H](CO)[C@@H](O)[C@H]1O,inactive,inactive,inactive,inactive
CC(=O)OCC(=O)NCCCOc1cccc(CN2CCCCC2)c1,inactive,inactive,inactive,inactive
Nc1ccc(S(=O)(=O)Nc2cnc3ccccc3n2)cc1,inactive,inactive,inactive,inactive
CO/N=C(\C(=O)O)c1csc(NC(=O)CCl)n1,inactive,inactive,inactive,inactive
C[C@H](O)C(=O)Nc1c(I)c(C(=O)NC(CO)CO)c(I)c(C(=O)NC(CO)CO)c1I,inactive,inactive,inactive,inactive
CCN(CCCc1ccccc1)CCCc1ccccc1,inactive,inactive,inactive,inactive
Cc1cccc(N(C)C(=S)Oc2ccc3c(c2)C2CCC3C2)c1 (stereo not drawn),inactive,inactive,inactive,inactive
O=C(Nc1ccccc1)OCC(CN1CCCCC1)OC(=O)Nc1ccccc1 (stereo not drawn),inactive,inactive,inactive,inactive
CC(C)CC(=O)N[C@H](C(=O)N[C@H](C(=O)N[C@@H](CC(C)C)[C@@H](O)CC(=O)N[C@@H](C)C(=O)N[C@@H](CC(C)C)[C@@H](O)CC(=O)O)C(C)C)C(C)C (Isovaleryl-VV[Sta]A[Sta]-OH),inactive,inactive,inactive,inactive
CN(C)CC[C@@H](c1ccc(Cl)cc1)c1ccccn1,inactive,inactive,inactive,inactive

SMILES,Potency [1],Potency [2],Potency [3],Potency [4]
COC(=O)c1cc(S(N)(=O)=O)ccc1OC,inactive,inactive,inactive,inactive
C=C1C(=C/C=C2\CCC[C@]3(C)[C@@H]([C@H](C)/C=C/[C@@H](O)C4CC4)CC[C@@H]23)C[C@@H](O)C[C@@H]1O,inactive,inactive,inactive,inactive
COC(=O)C1=C(C)NC(C)=C(C(=O)OC)C1c1ccccc1[N+](=O)[O-],inactive,inactive,inactive,inactive
COc1ccccc1OC(=O)Oc1ccccc1OC,inactive,inactive,inactive,inactive
O=C(O)Cc1ccc2c(c1)C(=O)c1ccccc1CO2,inactive,inactive,inactive,inactive
O=c1[nH]c2cc(C(F)(F)F)c(N3CCOCC3)cc2n(CP(=O)(O)O)c1=O,inactive,inactive,inactive,inactive
CN(C)c1ccc(C(=C2C=CC(=[N+](C)C)C=C2)c2ccc(N(C)C)cc2)cc1,1220 nM (active),3850 nM (active),5.62 µM (active) and 3.85 µM (active),1530 nM (active)
CC(C(=O)O)c1ccc2c(c1)Cc1cccnc1O2 (stereo not drawn),inactive,inactive,inactive,inactive
C[C@]12CCC(=O)C=C1CC[C@@H]1[C@@H]2C(=O)C[C@@]2(C)[C@H]1CC[C@]2(O)C(=O)CO,inactive,inactive,inactive,inactive
CCN(CC)CCN,inactive,inactive,inactive,inactive
Cl/C(=C\n1cncn1)c1ccc(Cl)cc1Cl,inactive,inactive,inactive,inactive
CCOC(=O)CN1CCCC1=O,inactive,inactive,inactive,inactive
CC(Oc1c(Cl)cccc1Cl)C1=NCCN1 (stereo not drawn),inactive,inactive,inactive,inactive
CC(=O)[C@@]1(O)CC[C@H]2[C@@H]3CCC4=CC(=O)CC[C@]4(C)[C@H]3CC[C@@]21C,inactive,inactive,inactive,inactive
CCNC(=O)NCCCOc1cccc(CN2CCCCC2)c1,inactive,inactive,inactive,inactive
CSc1ccc2c(c1)C(N1CCN(C)CC1)Cc1ccccc1S2 (stereo not drawn),inactive,inactive,inactive,inactive
CC(C)(C)C(=O)OCOC(=O)C1N2C(=O)CC2S(=O)(=O)C1(C)C (stereo not drawn),inactive,inactive,inactive,inactive
CCc1nnc(NS(=O)(=O)c2ccc(N)cc2)s1,inactive,inactive,inactive,inactive
COC(=O)C1=C(C)NC(C)=C(C(=O)OCCN2CCN(C(c3ccccc3)c3ccccc3)CC2)C1c1cccc([N+](=O)[O-])c1 (stereo not drawn),inactive,inactive,inactive,inactive
CC1(c2ccccc2)OC(C(=O)O)=CC1=O (stereo not drawn),inactive,inactive,inactive,inactive
CCCCCOc1ccc(C2SC(=O)NC2=O)cc1OCC (stereo not drawn),inactive,inactive,inactive,inactive

SMILES,Potency [1],Potency [2],Potency [3],Potency [4]
CCCCN(CCCC)C(C(N)=O)c1ccc(OC)cc1 (stereo not drawn),inactive,inactive,inactive,inactive
O=C1NC(=O)[C@@]2(CCOc3ccc(F)cc32)N1,inactive,inactive,inactive,inactive
C[C@@H](O)[C@H](N)C(=O)O,inactive,inactive,inactive,inactive
CCC1Nc2cc(Cl)c(S(N)(=O)=O)cc2S(=O)(=O)N1 (stereo not drawn),inactive,inactive,inactive,inactive
O=C(OCC(O)CO)c1ccccc1Nc1ccnc2c(C(F)(F)F)cccc12 (stereo not drawn),inactive,inactive,inactive,inactive
CN(C)CCCSc1ccccc1NC(=O)/C=C/c1ccccc1,inactive,inactive,inactive,inactive
COc1cc(OC)cc(OC)c1,inactive,inactive,inactive,inactive
Cc1oc(-c2ccccc2)nc1CCC(=O)c1ccc(CC2SC(=O)NC2=O)cc1 (stereo not drawn),inactive,inactive,inactive,inactive
CC(C)(C)C(=O)OCOC(=O)[C@@H]1N2C(=O)[C@@H](NC(=O)[C@H](N)c3ccccc3)[C@H]2SC1(C)C,inactive,inactive,inactive,inactive
CCCCNc1c(C(=O)OCC)c(C)nc2c1cnn2CC,inactive,inactive,inactive,inactive
O=C(CN1CCN(Cc2ccc3c(c2)OCO3)CC1)N1c2ccccc2Sc2ccccc21,inactive,inactive,inactive,inactive
Nc1ccc(C(=O)NCC(=O)O)cc1,inactive,inactive,inactive,inactive
C[C@]12CCC(=O)C=C1CC[C@@H]1[C@@H]2[C@@H](O)C[C@@]2(C)[C@H]1CC[C@]2(O)C(=O)CO,inactive,inactive,inactive,inactive
C/C=C(/C(=C/C)c1ccc(O)cc1)c1ccc(O)cc1,inactive,inactive,inactive,inactive
CN1C(=O)CC(c2ccccc2)C1=O (stereo not drawn),inactive,inactive,inactive,inactive
Cc1cc(C(C)(C)C)c(O)c(C)c1CC1=NCCN1,inactive,inactive,inactive,inactive
CCC(=O)O[C@]1(C(=O)COC)[C@@H](C)C[C@H]2[C@@H]3CCC4=CC(=O)C=C[C@]4(C)C3(F)[C@@H](O)C[C@@]21C (stereo partly drawn),inactive,inactive,inactive,inactive
CC(COc1ccccc1)NC(C)C(O)c1ccc(O)cc1 (stereo not drawn),inactive,inactive,inactive,inactive
COc1cc([C@H]2Oc3cc([C@H]4Oc5cc(O)cc(O)c5C(=O)[C@@H]4O)ccc3O[C@@H]2CO)ccc1O,inactive,inactive,inactive,inactive
O=C(O)CN(CCOCCOCCN(CC(=O)O)CC(=O)O)CC(=O)O,inactive,inactive,inactive,inactive
CC(=O)c1ccc2c(c1)N(CCCN1CCC(CCO)CC1)c1ccccc1S2,inactive,inactive,inactive,inactive

SMILES,Potency [1],Potency [2],Potency [3],Potency [4]
CC1(C)OC(=O)Nc2ccc(Br)cc21,inactive,inactive,inactive,inactive
Clc1ccc(C(Cn2ccnc2)OCc2ccsc2Cl)c(Cl)c1 (stereo not drawn),inactive,inactive,inactive,inactive
Cc1ccc2c(Cl)cc(Cl)c(O)c2n1,inactive,inactive,inactive,inactive
NCC(=O)O,inactive,inactive,inactive,inactive
CC(C)N=C(N)/N=C(\N)Nc1ccc(Cl)cc1,inactive,inactive,inactive,inactive
Oc1ccc(Cl)cc1Cc1cc(Cl)ccc1O,inactive,inactive,inactive,inactive
CC1CCCCN1CCCOC(=O)c1ccc(OC2CCCCC2)cc1 (stereo not drawn),inactive,inactive,inactive,inactive
OC(CCN1CCCCC1)(c1ccccc1)c1ccccc1,inactive,inactive,inactive,inactive
CC1(C)O[C@@H]2C[C@H]3[C@@H]4C[C@H](F)C5=CC(=O)CC[C@]5(C)[C@H]4[C@@H](O)C[C@]3(C)[C@]2(C(=O)CO)O1,inactive,inactive,inactive,inactive
CCN(CC)CCCN(c1ccccc1)C1Cc2ccccc2C1,inactive,inactive,inactive,inactive
CNC1CCCN(c2c(F)cc3c(=O)c(C(=O)O)cn(C4CC4)c3c2OC)C1 (stereo not drawn),inactive,inactive,inactive,inactive
CNC(=O)c1c(I)c(NC(=O)CCCCC(=O)Nc2c(I)c(C(=O)O)c(I)c(C(=O)NC)c2I)c(I)c(C(=O)O)c1I,inactive,inactive,inactive,inactive
COc1ccnc2c1CCCCC2S(=O)c1nc2ccccc2[nH]1 (stereo not drawn),inactive,inactive,inactive,inactive
C/C=C/C(=O)N(CC)c1ccccc1C,inactive,inactive,inactive,inactive
COCC(=O)O[C@]1(CCN(C)CCCc2nc3ccccc3[nH]2)CCc2cc(F)ccc2[C@@H]1C(C)C,inactive,inactive,inactive,inactive
O=C(CCCN1CCC(O)(c2ccc(Br)cc2)CC1)c1ccc(F)cc1,inactive,inactive,inactive,inactive
CS(=O)(=O)c1ccc(-c2cn3ccccc3n2)cc1,inactive,inactive,inactive,inactive
Cn1c(=O)c2c(ncn2C)n(C)c1=O,inactive,inactive,inactive,inactive
CC(=O)OCC(=O)[C@@]1(O)CC[C@H]2[C@@H]3CCC4=CC(=O)C=C[C@]4(C)[C@H]3[C@@H](O)C[C@@]21C,inactive,inactive,inactive,inactive
